About 83,000 compounds went through this panel and 20% of them were active in at least one assay; those are over-represented in the sample as a whole.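 The endpoint reported here, percent growth, reads 100 for growth as untreated, 0 for no net growth and -100 for all cells dead.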 Values without a mark were called inactive. Activity calls are given as the source filed them. How the source made its calls: active means growth percent below 10; inactive means the rest.
Key:
Test in all cases: NCI-60 one-dose screen, 48 h (100 = growth as untreated, 0 = no growth, -100 = all killed)
Conditions in all cases: 10 µM unless noted
SK-MEL-2 melanoma = test system: SK-MEL-2 melanoma
EKVX NSCLC = test system: EKVX NSCLC
SN12C renal = test system: SN12C renal
UO-31 renal = test system: UO-31 renal
TK-10 renal = test system: TK-10 renal
CAKI-1 renal = test system: CAKI-1 renal
CCRF-CEM leukemia = test system: CCRF-CEM leukemia
MOLT-4 leukemia = test system: MOLT-4 leukemia
SR leukemia = test system: SR leukemia
RPMI-8226 leukemia = test system: RPMI-8226 leukemia
OVCAR-8 ovarian = test system: OVCAR-8 ovarian
OVCAR-4 ovarian = test system: OVCAR-4 ovarian
SK-OV-3 ovarian = test system: SK-OV-3 ovarian
IGROV1 ovarian = test system: IGROV1 ovarian
OVCAR-3 ovarian = test system: OVCAR-3 ovarian
HS 578T breast = test system: HS 578T breast
NCI/ADR-RES ovarian = test system: NCI/ADR-RES ovarian
ACHN renal = test system: ACHN renal
A498 renal = test system: A498 renal
OVCAR-5 ovarian = test system: OVCAR-5 ovarian

SMILES | growth (SK-MEL-2 melanoma) | growth (EKVX NSCLC) | growth (SN12C renal) | growth (UO-31 renal) | growth (TK-10 renal) | growth (CAKI-1 renal) | growth (CCRF-CEM leukemia) | growth (MOLT-4 leukemia) | growth (SR leukemia) | growth (RPMI-8226 leukemia) | growth (OVCAR-8 ovarian) | growth (OVCAR-4 ovarian) | growth (SK-OV-3 ovarian) | growth (IGROV1 ovarian) | growth (OVCAR-3 ovarian) | growth (HS 578T breast) | growth (NCI/ADR-RES ovarian) | growth (ACHN renal) | growth (A498 renal) | growth (OVCAR-5 ovarian)
O=S(=O)(NCCCNc1cc(-c2cn(-c3ccccc3)nc2-c2cccc(O)c2)ccn1)c1ccccc1 | 74.6% | 37.8% | 68.7% | 37.8% | 62.5% | 43.3% | 38.5% | 37.1% | 35.5% | 32.1% | 46.1% | 59.8% | 66.4% | 59.2% | 58.9% | 46.9% | 51.3% | – | – | –
NS(=O)(=O)N(c1cc(C(F)(F)F)cc(C(F)(F)F)c1)C1CCN(Cc2ccc(F)cc2)CC1 | 74.2% | 72.2% | 42.2% | 35.6% | 81.4% | 62.5% | – | 39% | -35.1% (active) | – | 73.2% | 72.4% | 87.9% | – | 60% | 84% | 51.3% | 75.2% | 76.3% | 90.9%
CCOC(=O)C(CC)n1c(=O)c2cc(OC)c(OC)cc2c2cnc3[nH]ccc3c21 (stereo not drawn) | 103% | 76.4% | 64.9% | 37% | 74.2% | 59% | – | 53.6% | – | 70.1% | 80% | 93.3% | 58.5% | 19.7% | 76.3% | 41.7% | 73.3% | 61.8% | -9.97% (active) | 63.8%
Cc1cc(-c2nc3ccccc3s2)ccc1NC(=O)COc1ccc(Cl)cc1 | 104% | 78.9% | 88.3% | 69% | 53.7% | 84.5% | 106% | 94.5% | 87.5% | 72.1% | 105% | 56.5% | 104% | 31.6% | 120% | 117% | 93.3% | 95.5% | – | 65.5%
NS(=O)(=O)c1ccc(Nc2nc3n[nH]c(Nc4ccccc4)c3c(=O)[nH]2)cc1 | 101% | 107% | 103% | 74.9% | 106% | 88.7% | 105% | 89.2% | 94.1% | 107% | 100% | 105% | 84.4% | 102% | 106% | 103% | 99.7% | 109% | – | 111%
O=C(/C=C\c1ccc2ccccc2n1)c1cc(Cl)ccc1O | -9.71% (active) | 85.9% | 110% | 65.2% | 95.1% | 44.9% | – | 54.2% | – | – | 63.6% | 73.6% | 111% | 86.1% | 43.5% | 95.1% | 60.4% | 89.5% | 113% | 81.3%
O=C1C[C@H](Sc2nc(-c3ccc(F)cc3)cc(C(F)(F)F)n2)[C@H]2CO[C@@H]1O2 | 107% | 107% | 92.4% | 88.3% | 99.2% | 81.5% | 51.1% | 78.3% | 17.9% | 96.9% | 97.4% | 108% | 108% | 115% | 91.6% | 109% | 106% | 88.9% | – | 105%
COc1cccc(-c2nc3sccn3c2-c2ccnc(NCCCNS(=O)(=O)c3ccc(Cl)cc3)c2)c1 | 45.3% | 47.8% | 41.1% | 11.9% | 83.1% | 32.6% | 23.2% | 21.6% | 50% | 9.05% (active) | 31.1% | 43.1% | 75.3% | 42% | 51.3% | 65.3% | 26.9% | 36.3% | – | 90.6%
O=c1c2c3c(sc2n2c(CCl)nnc2n1Cc1ccccc1)CCCC3 | -83.1% (active) | -35.4% (active) | -82.8% (active) | -83.2% (active) | -93.6% (active) | -100% (active) | – | -18.4% (active) | -33.9% (active) | – | 7.48% (active) | -99.3% (active) | 103% | -42.9% (active) | -98.4% (active) | -36.1% (active) | 19% | -100% (active) | 92.5% | -58.9% (active)
CNCCCn1c2c(c3ccc([N+](=O)[O-])cc3c1=O)C(=O)c1cc(OC)cnc1-2 | -43.9% (active) | 4.21% (active) | -29.7% (active) | -78.4% (active) | -23.9% (active) | -83.4% (active) | -31.9% (active) | -10.9% (active) | 2.17% (active) | -25.9% (active) | -14.9% (active) | -25.9% (active) | -15.8% (active) | 0.722% (active) | -45.1% (active) | 15.6% | -28.8% (active) | -65.2% (active) | – | 1.76% (active)
CC/C=C\C[C@H](O)C/C=C1/C(=O)C=C[C@@H]1C/C=C\CCCC(=O)OC(C)C | -21.3% (active) | 15.9% | -16.3% (active) | -72.6% (active) | -3.87% (active) | 9.27% (active) | -28.8% (active) | -24.5% (active) | -27% (active) | -21.6% (active) | 5.63% (active) | 23.3% | 16.4% | -2.92% (active) | -39.6% (active) | 53.9% | 6.4% (active) | -79.1% (active) | – | 9.35% (active)
COc1ccc(CN2C(=O)/C(=C\c3cc(OC)c(OC)c(OC)c3)c3cc(OC)ccc32)cc1 | -13.4% (active) | 13.5% | 18% | 6.01% (active) | 11.2% | -2.31% (active) | – | -24.7% (active) | -31.1% (active) | -35.9% (active) | -43.2% (active) | 27.2% | 7.88% (active) | -9.32% (active) | -10.8% (active) | 9.55% (active) | 6.96% (active) | -60.5% (active) | – | 15%
C=C1CCC2C3(C)COC(C)(C)OC3CCC2(C)C1C/C=C1/C(=O)OCC1OC(C)=O (stereo not drawn) | 49.2% | 53.5% | 33% | 64.6% | 68.7% | 19.3% | – | -16.8% (active) | – | -42% (active) | -5.77% (active) | 32.3% | 97.4% | 69.6% | -9.88% (active) | 12% | 51% | 24.3% | 116% | 38.3%
OCCNCCNc1c2ccccc2nc2ccccc12 | 68.5% | 109% | 52.2% | 65.4% | 82.7% | 94.9% | – | 16.7% | 43.9% | – | 46.3% | 63.9% | 78% | 96.7% | 65.6% | 88.4% | 89.1% | 65.3% | 83% | 114%
CCOC(=O)c1cnc2ccc(Br)cc2c1Nc1cccc(S(=O)(=O)NC)c1 | 111% | 96.2% | 103% | 80.4% | 114% | 87.4% | 105% | 115% | 124% | 110% | 101% | 82.4% | 96.2% | 89.5% | 104% | 95.8% | 80.4% | 98.3% | – | 100%
Nc1ccc(Nc2nccc(-c3ccc4ccccc4c3)n2)cc1 | 5.47% (active) | 61% | 46.8% | 45.7% | 58.7% | 32% | – | 20.2% | – | – | 48.2% | 56.4% | 60.7% | 38.2% | 46.9% | 43.1% | 18.4% | 45.6% | 16.6% | 69.1%
CN1CCN(Cc2ccc(NC(=O)c3[nH]ncc3Nc3ncnc4sccc34)cc2)CC1 | 7.08% (active) | 16.1% | 4.54% (active) | 14.8% | 16.3% | 6.37% (active) | – | – | – | -4.38% (active) | 12% | 10.2% | 31.4% | 23.6% | 3.42% (active) | -2.25% (active) | 16.4% | 1.08% (active) | -35.5% (active) | 21.2%

From PubChem BioAssay (NCI)
